Results with a measured potency or affinity are listed apart. Active and inactive are the calls of the source.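 The calls were made as follows: active = mean concentration giving half inhibition of the glutamate calcium response below 30 µM; inactive = the rest.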
biological target: Metabotropic glutamate receptor 3 (Rattus norvegicus) (UniProt P31422); test: mGlu3 NAM potency via calcium readout, dose response, mGlu3 NAM project, TREx293 cells, Galpha15, calcium flux (AID 651840); conditions: TREx293 mGlu3/Galpha15, calcium fluorescence, glutamate EC80
Sequence (P31422 whole entry, looked up): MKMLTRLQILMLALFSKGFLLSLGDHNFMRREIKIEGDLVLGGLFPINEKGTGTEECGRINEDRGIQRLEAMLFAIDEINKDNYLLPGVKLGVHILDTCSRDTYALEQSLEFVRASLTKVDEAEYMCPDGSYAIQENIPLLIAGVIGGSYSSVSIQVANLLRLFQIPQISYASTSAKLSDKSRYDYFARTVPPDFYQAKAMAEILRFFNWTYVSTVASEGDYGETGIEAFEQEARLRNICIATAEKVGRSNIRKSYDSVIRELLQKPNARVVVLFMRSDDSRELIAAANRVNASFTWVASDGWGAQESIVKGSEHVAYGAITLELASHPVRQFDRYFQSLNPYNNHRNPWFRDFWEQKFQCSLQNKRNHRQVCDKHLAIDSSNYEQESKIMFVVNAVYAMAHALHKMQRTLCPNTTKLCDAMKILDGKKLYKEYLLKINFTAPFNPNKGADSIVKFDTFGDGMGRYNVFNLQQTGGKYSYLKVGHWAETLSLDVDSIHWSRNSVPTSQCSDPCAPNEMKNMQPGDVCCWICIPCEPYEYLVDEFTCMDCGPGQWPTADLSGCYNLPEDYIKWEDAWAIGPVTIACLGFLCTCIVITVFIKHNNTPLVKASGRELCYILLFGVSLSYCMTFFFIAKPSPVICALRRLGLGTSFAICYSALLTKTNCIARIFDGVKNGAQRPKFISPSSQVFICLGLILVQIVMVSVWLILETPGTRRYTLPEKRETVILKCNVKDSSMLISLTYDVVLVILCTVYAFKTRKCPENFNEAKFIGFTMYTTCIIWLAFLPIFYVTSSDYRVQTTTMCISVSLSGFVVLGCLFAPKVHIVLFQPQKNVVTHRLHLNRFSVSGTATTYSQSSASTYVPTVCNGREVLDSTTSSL

outcome, inactive:
COc1ccc(C#Cc2ccc(C(=O)N3CCCC(O)(CCC4OCCCO4)C3)cc2)cc1 (configuration not stated)
COc1ccc(C#Cc2ccc(C(=O)N[C@@H]3CCCNC3)cc2)cc1
COc1ccc(C#Cc2ccc(C(=O)N3CCCC(O)(c4ccccc4OC)C3)cc2)cc1 (configuration not stated)
COc1ccc(C#Cc2ccc(C(=O)N3CCCC(O)(c4ccc(Cl)cc4)C3)cc2)cc1 (configuration not stated)
COc1ccc(C#Cc2ccc(C(=O)N3CCCC(O)(c4cccc(F)c4)C3)cc2)cc1 (configuration not stated)
COc1ccc(C#Cc2ccc(C(=O)N3CCCC(O)(c4ccncc4)C3)cc2)cc1 (configuration not stated)
O=C(c1ccc2cc(-c3cccc(-c4ccccc4)c3)ccc2c1)N1CCCC(CO)C1 (configuration not stated)
COc1ccc(C#Cc2ccc(C(=O)N3CCCC(O)(c4cccc(OC)c4)C3)cc2)cc1 (configuration not stated)
COc1ccc(C#Cc2ccc(C(=O)N3CCCC(O)(c4ccc5ccccc5c4)C3)cc2)cc1 (configuration not stated)
COc1ccc(C#Cc2ccc(C(=O)N3CCCC(O)(c4ccc(F)cc4)C3)cc2)cc1 (configuration not stated)
COc1cccc(COc2ccc(C(=O)N3CC(O)C3)cc2)c1
COc1ccc(C#Cc2ccc(C(=O)N3CCCC(O)(c4ccccc4)C3)cc2)cc1 (configuration not stated)

— PubChem BioAssay AID651840 (Vanderbilt Specialized Chemistry Center, 2012)
